{
  "source": "PubChem BioAssay AID743498",
  "about": "(The Scripps Research Institute Molecular Screening Center, 2014)",
  "note": "A number with no mark means an inactive call. Calls of active or inactive are those of the source.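 The calls were made as follows: active = IC50, the dose giving half inhibition, at or below 10 µM; inactive = IC50 above 10 µM.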",
  "data": [
    {"assay": "DNA CAG repeat dye-complex inhibitors – biochemical, fluorescence, 5'CAG/3'GTC DNA, powders, MedChem round 1, counter-screen for r(CAG) RNA repeat binder project, late-stage follow-up (AID 743498)", "conditions": "DNA d(CAG) repeat TO-PRO-1 dye displacement", "values": [
      {"smiles": "O=C(/C=C/c1cn(-c2ccccc2)nc1-c1ccccc1)NCCc1c[nH]c2ccccc12", "IC50": "> 29.9 µM"},
      {"smiles": "COc1ccc(NC(=O)/C=C/c2cn(-c3ccccc3)nc2-c2ccc(OC)cc2)cc1", "IC50": "> 29.9 µM"},
      {"smiles": "O=C(/C=C/c1cn(-c2ccccc2)nc1-c1ccc2ccccc2c1)Nc1ccc(C(=O)O)cc1", "IC50": "3.53 µM (active)"},
      {"smiles": "O=C(/C=C/c1cn(-c2ccccc2)nc1-c1ccccc1)N1CCN(CC(=O)N2CCCC2)CC1", "IC50": "> 29.9 µM"},
      {"smiles": "Cc1ccc(-c2nn(-c3ccccc3)cc2/C=C/C(=O)Nc2cccc(S(N)(=O)=O)c2)cc1", "IC50": "> 29.9 µM"},
      {"smiles": "CNC(=O)Cc1ccc(NC(=O)/C=C/c2cn(-c3ccccc3)nc2-c2ccc(F)cc2)cc1", "IC50": "> 29.9 µM"},
      {"smiles": "NC(=O)c1cc(NC(=O)/C=C/c2cn(-c3ccccc3)nc2-c2ccc(F)cc2)c(F)cc1F", "IC50": "> 29.9 µM"},
      {"smiles": "O=C(/C=C/c1cn(-c2ccccc2)nc1-c1ccccc1)NCCO", "IC50": "> 29.9 µM"},
      {"smiles": "NS(=O)(=O)c1ccc(NC(=O)/C=C/c2cn(-c3ccccc3)nc2-c2cccc(Cl)c2)cc1", "IC50": "> 29.9 µM"},
      {"smiles": "CCN(CC)C(=O)/C=C/c1cn(-c2ccccc2)nc1-c1ccccc1", "IC50": "> 29.9 µM"},
      {"smiles": "CN1C(=O)/C(=C/c2cn(-c3ccccc3)nc2-c2ccccc2)c2ccccc21", "IC50": "> 29.9 µM"},
      {"smiles": "COc1ccc(-c2nn(-c3ccccc3)cc2/C=C/C(=O)Nc2cccc(NC(C)=O)c2)cc1OC", "IC50": "> 29.9 µM"},
      {"smiles": "Cc1c(C(=O)Nc2ccc(S(=O)(=O)NCCCN3CCOCC3)cc2)oc2ccc(F)cc12", "IC50": "> 29.9 µM"},
      {"smiles": "CN1CCC(N(C)C(=O)/C=C/c2cn(-c3ccccc3)nc2-c2ccccc2)CC1", "IC50": "> 29.9 µM"},
      {"smiles": "O=C(/C=C/c1cn(-c2ccccc2)nc1-c1ccccc1)Nc1cc(S(=O)(=O)N2CCCC2)ccc1Cl", "IC50": "> 29.9 µM"},
      {"smiles": "CCOC(=O)N1CCC(NC(=O)/C=C/c2cn(-c3ccccc3)nc2-c2ccccc2)CC1", "IC50": "> 29.9 µM"},
      {"smiles": "N#C/C(=C/c1cn(-c2ccccc2)nc1-c1cccnc1)C(=O)Nc1ccc(C(=O)O)cc1", "IC50": "28.6 µM"},
      {"smiles": "COc1ccc(-c2nn(-c3ccccc3)cc2/C=C/C(=O)Nc2ccc(C(=O)O)cc2)cc1", "IC50": "3.83 µM (active)"}
    ]}
  ]
}
